The nature of test [1]: qHTS assay to identify small molecule antagonists of the progesterone receptor (PR) signaling pathway - cell viability counter screen (AID 1346798). Also: nearly all actives have a fitted effect of over 50% in size. Also: potency is read from the fitted curve at half-maximal effect. In short, it runs like this: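 In the same plates used for the beta-lactamase readout, cell viability of compound- and R5020-treated PR-UAS-bla HEK293T cells (16 hr, 37C) was assessed by CellTiter-Glo luminescence.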
(qHTS replaces the single test concentration by a dilution series.)

Test [2] can be described thus: qHTS assay to identify small molecule agonists of the progesterone receptor (PR) signaling pathway - cell viability counter screen (AID 1346799; calls by dose curve; also: nearly all actives have a fitted effect of over 45% in size). In short, it runs like this:
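Multiplexed viability read: CellTiter-Glo luminescence, 30 min RT, following LiveBLAzer FRET measurement on PR-UAS-bla HEK293T cells exposed to compounds 16 hr.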

The nature of test [3]: qHTS assay to identify small molecule antagonists of the TGF-beta/Smad signaling pathway - cell viability counter screen (AID 1346824). Also: nearly all actives have a fitted effect of over 50% in size. The method in brief: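 Cytotoxicity counter-screen run in the same wells as the beta-lactamase Smad reporter read: CellTiter-Glo luminescence after 30 min at room temperature. HEK 293T SBE-bla cells had 5 hr compound exposure at 37 C with TGF-beta1 (0.25 ng/mL stock).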

The nature of test [4]: qHTS assay to identify small molecule agonists of the TGF-beta/Smad signaling pathway - cell viability counter screen (AID 1346829). Also: nearly all actives have a fitted effect of over 45% in size. Also: potency is read from the fitted curve at half-maximal effect. In short, it runs like this:
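Tox21 qHTS format: SBE-bla HEK 293T cells treated with DMSO-dissolved compounds for 5 hr; CellTiter-Glo luminescence after 30 min at room temperature.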

Test [5] concerns the target Thyrotropin-releasing hormone receptor (Homo sapiens) (UniProt P34981). Kind of test: qHTS assay to identify small molecule agonists of the thyrotropin-releasing hormone receptor (TRHR) signaling pathway (AID 1346891; calls by dose curve; also: series mostly up to about 58 µM). The method in brief: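 Readout was intracellular calcium fluorescence in TRHR-Hek293 cells. Cells were incubated 18 h, dye-loaded 2 h at 37 °C, and treated with compound in agonist mode.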

Test [6] can be described thus: Human pregnane X receptor (PXR) small molecule agonists, qHTS cell viability counter screen (AID 1346977). Also: nearly all actives have a fitted effect of over 50% in size. Also: potency is read from the fitted curve at half-maximal effect. The method in brief:
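In each well, the PXR reporter HepG2 line was checked for viability: CellTiter-Fluor reagent added 23hr post-dosing, fluorescence read after 1hr incubation at 37C.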

Test [7] can be described thus: Caspase-3/7 induction in HepG2 cells by small molecules, qHTS assay (AID 1346978). Also: nearly all actives have a fitted effect of over 15% in size. In short, it runs like this: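 Caspase-3/7 induction was measured by Caspase-Glo 3/7 luminescence (30 min, room temperature) after a 17 hr compound exposure of wild-type HepG2 cells seeded at 2,000 per well and pre-incubated 5 hr.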
A short description of test [8]: Caspase-3/7 induction in CHO-K1 cells by small molecules, qHTS assay (AID 1346980). Also: nearly all actives have a fitted effect of over 15% in size. The method in brief: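 Luminescent Caspase-Glo 3/7 read (30min, room temperature) quantified apoptosis induction. Cells were wild-type CHO-K1, treated with compound for 17hr at 37 C and 5% CO2.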
Test [9] is described as follows: Caspase-3/7 induction in HepG2 cells by small molecules, qHTS cell viability counter screen (AID 1346981). Also: series mostly up to about 92 µM; nearly all actives have a fitted effect of over 30% in size. The method in brief:
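In this quantitative HTS counter screen, compounds delivered in DMSO were left on unmodified HepG2 cells for 16 hr at 37 C. Viability was then determined fluorometrically with CellTiter-Fluor, in parallel with caspase-3/7 induction in the same wells.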

Test [10] deals with Nuclear receptor subfamily 1 group I member 2 (Homo sapiens) (UniProt O75469). Kind of test: Human pregnane X receptor (PXR) small molecule agonists, qHTS assay (AID 1346982). Also: nearly all actives have a fitted effect of over 35% in size. Also: potency is read from the fitted curve at half-maximal effect. The method in brief: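 Reporter HepG2 cells expressing PXR-Luc are cultured in charcoal-stripped FBS (5%), treated with compounds for 24 hr at 37 C, and assayed by ONE-Glo luminescence after 30 min at room temperature.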

Test [11] addresses Cytochrome P450 2D6 (Homo sapiens) (UniProt P10635). Kind of test: Cytochrome P450 Family 2 Subfamily D Member 6 (CYP2D6) small molecule antagonists: luciferase reporter qHTS assay (AID 1671196). Also: nearly all actives have a fitted effect of over 50% in size. Also: potency is read from the fitted curve at half-maximal effect. In short, it runs like this:
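Test chemicals meet CYP2D6 plus proluciferin substrate (10 min, RT); NADPH regenerating solution then drives turnover for 1 h. Detection reagent halts the reaction; luminescence measured after 20 min.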

In test [12] the target is Cytochrome P450 2C19 (Homo sapiens) (UniProt P33261). Briefly: Cytochrome P450 Family 2 Subfamily C Member 19 (CYP2C19) small molecule antagonists: luciferase reporter qHTS assay (AID 1671197). Also: nearly all actives have a fitted effect of over 65% in size. Also: potency is read from the fitted curve at half-maximal effect. The method in brief:
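Relative luminescence units recorded 20 min after the detection reagent stopped a 1 h, 37C CYP2C19 reaction on proluciferin substrate, which was started by NADPH regeneration following 10 min room-temperature compound preincubation; ketoconazole positive control.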
For orientation: Reporter assays use an easily measured gene product as a stand-in for the process of interest.

Test [13] concerns the target Cytochrome P450 2C9 (Homo sapiens) (UniProt P11712). Briefly: Cytochrome P450 Family 2 Subfamily C Member 9 (CYP2C9) small molecule antagonists: luciferase reporter qHTS assay (AID 1671198). Also: nearly all actives have a fitted effect of over 50% in size. Also: potency is read from the fitted curve at half-maximal effect. In short, it runs like this:
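Enzyme-substrate mix preincubated with compound 10 min at room temperature; reaction started with NADPH regeneration solution, 1 h 37C. Luminescent luciferin product read after 20 min detection reagent.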

Test [14] deals with Cytochrome P450 1A2 (Homo sapiens) (UniProt P05177). Briefly: Cytochrome P450 Family 1 Subfamily A Member 2 (CYP1A2) small molecule antagonists: luciferase reporter qHTS assay (AID 1671199). Also: nearly all actives have a fitted effect of over 50% in size. Also: potency is read from the fitted curve at half-maximal effect. The method in brief:
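Steps: enzyme-substrate mix dispensed; test compounds and furafylline control pinned in; 10 min room temperature; NADPH regeneration solution added, 1 h; reaction stopped with luciferin detection reagent; luminescence read after 20 min.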

Test [15] is described as follows: qHTS assay to identify small molecule agonists of the TGF-beta/Smad signaling pathway (AID 1346859; active = well fitted activation curve with a large enough effect in the signal ratio in the repeat runs, not every such curve was filed as active; the % refers to the signal ratio; also: series mostly up to about 77 µM). The method in brief:
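Screening used HEK 293T SBE-bla cells at 4,000/well. Test agents: 5 hr, 37 C. Detection: FRET substrate, 2 hr RT, then excitation 405 nm with emissions at 460 and 530 nm.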

The nature of test [16]: Caspase-3/7 induction in CHO-K1 cells by small molecules, qHTS cell viability counter screen (AID 1346979). Also: nearly all actives have a fitted effect of over 35% in size. Also: potency is read from the fitted curve at half-maximal effect. The method in brief: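 Following a 5hr settling period, CHO-K1 cells at 1,500 per well received DMSO-dissolved compounds. Cell viability was quantified 16hr later by CellTiter-Fluor fluorescence, measured after 1hr with reagent at 37C.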
Test [17] addresses Thyrotropin-releasing hormone receptor (Homo sapiens) (UniProt P34981). Kind of test: qHTS assay to identify small molecule antagonists of the thyrotropin-releasing hormone receptor (TRHR) signaling pathway (AID 1346877; active = well fitted inhibition curve with a large enough effect in the repeat runs, not every such curve was filed as active; also: series mostly up to about 51 µM). The method in brief: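 Kinetic fluorescence (3 min, 1 s resolution) following stimulation with TRH at 1 nM final; HEK293 cells bearing human TRHR; 5 min compound preincubation at RT; concentration-response over 15 points, triplicates.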

“And” between values parts separate entries of the source, which are not always exact repeats. Identical values can stand only once. Records with an inconclusive call do not appear. Some structures have more than one record in an assay (separate samples or runs), and their calls can disagree. The source made the active and inactive calls. Unless noted, calls follow the shape of the dose curve; as a rule, active = well fitted curve in the direction sought with a large enough effect in the repeat runs; inconclusive = weak or mixed curves; inactive = no such curve, though single readings can be large; an effect the other way counts as inactive or inconclusive.

Sequence of Cytochrome P450 1A2 (Homo sapiens) (P05177 whole entry, looked up): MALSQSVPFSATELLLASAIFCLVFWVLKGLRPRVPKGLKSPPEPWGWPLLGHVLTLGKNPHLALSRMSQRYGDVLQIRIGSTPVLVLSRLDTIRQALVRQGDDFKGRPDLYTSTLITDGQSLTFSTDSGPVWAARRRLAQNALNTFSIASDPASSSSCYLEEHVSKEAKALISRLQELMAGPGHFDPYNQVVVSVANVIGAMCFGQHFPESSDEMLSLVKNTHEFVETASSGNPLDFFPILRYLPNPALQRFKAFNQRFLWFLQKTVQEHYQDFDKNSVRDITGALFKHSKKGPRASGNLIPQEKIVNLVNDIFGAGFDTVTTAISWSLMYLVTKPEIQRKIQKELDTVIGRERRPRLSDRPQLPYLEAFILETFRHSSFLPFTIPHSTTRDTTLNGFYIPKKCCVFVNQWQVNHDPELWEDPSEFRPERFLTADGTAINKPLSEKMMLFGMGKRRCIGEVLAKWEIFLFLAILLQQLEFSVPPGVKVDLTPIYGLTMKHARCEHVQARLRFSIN
Sequence of Cytochrome P450 2D6 (Homo sapiens) (P10635 whole entry, looked up): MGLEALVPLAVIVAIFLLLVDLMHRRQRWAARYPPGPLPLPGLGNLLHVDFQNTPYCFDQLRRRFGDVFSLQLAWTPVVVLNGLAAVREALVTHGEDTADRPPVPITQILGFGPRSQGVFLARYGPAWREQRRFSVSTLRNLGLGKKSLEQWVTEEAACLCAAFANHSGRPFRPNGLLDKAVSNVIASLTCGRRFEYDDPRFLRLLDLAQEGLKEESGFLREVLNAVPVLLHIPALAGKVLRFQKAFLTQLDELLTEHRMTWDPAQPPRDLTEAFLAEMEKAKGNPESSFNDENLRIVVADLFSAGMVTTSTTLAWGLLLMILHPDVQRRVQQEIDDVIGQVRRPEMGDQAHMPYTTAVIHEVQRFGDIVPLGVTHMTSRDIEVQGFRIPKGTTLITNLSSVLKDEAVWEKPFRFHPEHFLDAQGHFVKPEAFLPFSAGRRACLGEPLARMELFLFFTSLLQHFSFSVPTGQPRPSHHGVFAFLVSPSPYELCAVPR
Sequence of Cytochrome P450 2C9 (Homo sapiens) (P11712 whole entry, looked up): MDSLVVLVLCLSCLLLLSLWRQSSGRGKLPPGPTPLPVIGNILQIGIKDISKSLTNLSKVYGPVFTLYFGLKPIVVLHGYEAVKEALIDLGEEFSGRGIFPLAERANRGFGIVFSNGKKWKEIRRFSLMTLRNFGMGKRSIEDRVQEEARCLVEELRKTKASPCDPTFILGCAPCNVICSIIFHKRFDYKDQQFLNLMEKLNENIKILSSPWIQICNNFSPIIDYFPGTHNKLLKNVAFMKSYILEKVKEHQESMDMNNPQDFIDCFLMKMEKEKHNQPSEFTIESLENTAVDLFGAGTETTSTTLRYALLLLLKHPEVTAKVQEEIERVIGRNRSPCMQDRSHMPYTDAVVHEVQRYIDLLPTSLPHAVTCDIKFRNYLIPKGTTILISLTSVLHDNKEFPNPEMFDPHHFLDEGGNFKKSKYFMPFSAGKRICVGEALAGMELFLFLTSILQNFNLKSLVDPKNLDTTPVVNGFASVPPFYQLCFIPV
Sequence of Thyrotropin-releasing hormone receptor (Homo sapiens) (P34981 whole entry, looked up): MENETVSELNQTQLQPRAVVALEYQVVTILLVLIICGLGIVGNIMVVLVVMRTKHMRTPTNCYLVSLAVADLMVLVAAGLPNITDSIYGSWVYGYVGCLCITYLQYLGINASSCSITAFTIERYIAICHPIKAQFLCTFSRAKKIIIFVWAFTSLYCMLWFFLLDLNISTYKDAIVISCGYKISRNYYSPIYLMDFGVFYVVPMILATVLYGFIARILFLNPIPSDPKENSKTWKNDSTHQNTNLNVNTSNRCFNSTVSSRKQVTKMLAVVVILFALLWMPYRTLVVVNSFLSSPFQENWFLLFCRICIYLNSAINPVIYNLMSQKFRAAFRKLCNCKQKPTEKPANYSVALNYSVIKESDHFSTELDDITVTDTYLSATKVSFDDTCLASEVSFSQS
Sequence of Nuclear receptor subfamily 1 group I member 2 (Homo sapiens) (O75469 whole entry, looked up): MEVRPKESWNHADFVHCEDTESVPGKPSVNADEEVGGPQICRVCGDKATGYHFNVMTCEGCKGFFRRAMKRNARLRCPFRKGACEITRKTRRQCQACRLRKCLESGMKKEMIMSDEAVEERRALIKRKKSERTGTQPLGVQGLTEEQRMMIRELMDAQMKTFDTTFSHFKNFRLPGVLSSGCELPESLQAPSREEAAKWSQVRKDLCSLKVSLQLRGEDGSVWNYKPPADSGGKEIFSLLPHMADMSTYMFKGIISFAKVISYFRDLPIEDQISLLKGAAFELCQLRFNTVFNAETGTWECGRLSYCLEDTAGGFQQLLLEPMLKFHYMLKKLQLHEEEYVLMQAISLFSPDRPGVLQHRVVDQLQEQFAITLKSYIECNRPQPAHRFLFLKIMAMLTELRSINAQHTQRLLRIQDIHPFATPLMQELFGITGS
Sequence of Cytochrome P450 2C19 (Homo sapiens) (P33261 whole entry, looked up): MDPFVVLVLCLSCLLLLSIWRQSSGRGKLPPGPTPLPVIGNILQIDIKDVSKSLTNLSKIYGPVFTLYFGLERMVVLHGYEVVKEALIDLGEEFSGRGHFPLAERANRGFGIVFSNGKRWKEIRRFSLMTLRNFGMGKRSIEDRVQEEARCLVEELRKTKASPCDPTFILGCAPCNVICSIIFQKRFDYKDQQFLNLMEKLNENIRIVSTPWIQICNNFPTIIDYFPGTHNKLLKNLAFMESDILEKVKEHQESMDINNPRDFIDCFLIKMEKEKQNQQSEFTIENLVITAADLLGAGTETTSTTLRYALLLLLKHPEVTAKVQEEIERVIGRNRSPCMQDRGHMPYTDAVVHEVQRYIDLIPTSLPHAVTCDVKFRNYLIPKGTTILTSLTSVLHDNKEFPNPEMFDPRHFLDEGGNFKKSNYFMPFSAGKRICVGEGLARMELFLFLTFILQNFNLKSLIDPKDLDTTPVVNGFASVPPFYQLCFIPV

Turning to `CCN(CC)c1ccc(C(=O)c2ccccc2C(=O)O)c(O)c1`, the Potency result in [1], in [2], in test [3], in test [4], in [6] and in test [7] was “inactive” each time. Moreover, the Potency entry in test [9], in [11] and in test [14] was “inactive” throughout. Moreover, the result in test [5] and in test [8] was inactive. In addition, the Potency in test [10] was 27.4 µM (active) and 19.3 µM (active); in test [12] it was 71.3 µM (active) and inactive; in test [13], 35.7 µM (active) and 31.7 µM (active).
Consider `CCCCCCCCCCCCCCCO`, for which the Potency entry in [1], in test [2], in [6], in test [7], in test [9] and in test [10] was “inactive” each time. In addition, in test [11], the Potency entry is “inactive”. For the same molecule, the Potency in [4] was 24.8 µM (active) and inactive; in test [16], 24.5 µM (active) and inactive; in [12], 35.9 µM (active) and 39.9 µM (active); in test [13], 40.3 µM (active); in test [14], 71.6 µM (active). The molecule was called inactive in test [15] and in test [8].
Consider `O=C(CC(C(=O)OC1CCCCC1)S(=O)(=O)O)OC1CCCCC1` (stereo unspecified), for which the Potency result in [1], in test [2], in [3], in test [4], in test [6] and in [7] was “inactive” throughout. Also, the Potency entry in test [16], in test [9], in [11], in test [12] and in [14] was “inactive” throughout. Besides, the molecule was called inactive in test [15] and in test [8]. Further, the Potency is 26.9 µM (active) in [10]; 40.1 µM (active) and 35.1 µM (active) in test [13].
As for `CCCCC(CC)CO` (stereo unspecified), the Potency entry in test [1], in [2], in test [3], in [4], in test [6] and in test [7] was “inactive” each time. Besides, the Potency result in test [16], in [9], in [10], in test [11], in [12] and in [13] was “inactive” in each case. In addition, in test [14], the Potency result was “inactive”. For the same molecule, the call in test [15] and in [8] was inactive.
For the molecule `CC1=C(C)S(=O)(=O)CCS1(=O)=O`, the Potency entry in test [2], in test [3], in test [4], in test [17], in test [7] and in test [10] was “inactive” throughout. The Potency entry in test [11], in [13] and in test [14] was “inactive” in each case. The result in test [15], in test [5] and in test [8] was inactive. Further, the Potency in test [12] is 69.7 µM (active) and inactive.
With `O=C(O)CCCCCCCCCCC(=O)O`, the Potency entry in test [1], in test [2], in test [3], in [4], in test [6] and in test [7] was “inactive” throughout. Moreover, the Potency entry in test [16], in [9], in [10] and in [14] was “inactive” each time. The call in test [15] and in test [8] was inactive. Further, the Potency in test [11] was 35.9 µM (active) and 39.9 µM (active); in test [12], 32 µM (active) and 31.7 µM (active).
As for `CN(C)CCC(c1ccc(Cl)cc1)c1ccccn1` (stereo unspecified), the Potency was 54.6 µM (active) in [1] and 44.7 µM (active) in [6]. Besides, the Potency entry in test [3], in test [4], in test [17], in test [7], in [16] and in test [9] was “inactive” in each case. The molecule was classed as inactive in [15], in test [5] and in test [8].

The values above are taken from PubChem BioAssay (Tox21).
